ULK1 inh: inhibitors of human ULK1 kinase. AlphaScreen Atg13 phosphorylation by ULK1, luminescence. 30,000 tested, 1.9% active. inhibition, % at 5.96 µM. AID 1259251. O75385; in the data active means inhibition above about 43%
ASK1 inh: inhibitors of human ASK1 kinase. inhibition, % at 7.44 µM. Q99683. 22,000 tested, 0.99% active. AlphaScreen MKK6 phosphorylation by ASK1, luminescence; in the data active means inhibition above about 35%
Target sequence (Q99683 whole entry, looked up): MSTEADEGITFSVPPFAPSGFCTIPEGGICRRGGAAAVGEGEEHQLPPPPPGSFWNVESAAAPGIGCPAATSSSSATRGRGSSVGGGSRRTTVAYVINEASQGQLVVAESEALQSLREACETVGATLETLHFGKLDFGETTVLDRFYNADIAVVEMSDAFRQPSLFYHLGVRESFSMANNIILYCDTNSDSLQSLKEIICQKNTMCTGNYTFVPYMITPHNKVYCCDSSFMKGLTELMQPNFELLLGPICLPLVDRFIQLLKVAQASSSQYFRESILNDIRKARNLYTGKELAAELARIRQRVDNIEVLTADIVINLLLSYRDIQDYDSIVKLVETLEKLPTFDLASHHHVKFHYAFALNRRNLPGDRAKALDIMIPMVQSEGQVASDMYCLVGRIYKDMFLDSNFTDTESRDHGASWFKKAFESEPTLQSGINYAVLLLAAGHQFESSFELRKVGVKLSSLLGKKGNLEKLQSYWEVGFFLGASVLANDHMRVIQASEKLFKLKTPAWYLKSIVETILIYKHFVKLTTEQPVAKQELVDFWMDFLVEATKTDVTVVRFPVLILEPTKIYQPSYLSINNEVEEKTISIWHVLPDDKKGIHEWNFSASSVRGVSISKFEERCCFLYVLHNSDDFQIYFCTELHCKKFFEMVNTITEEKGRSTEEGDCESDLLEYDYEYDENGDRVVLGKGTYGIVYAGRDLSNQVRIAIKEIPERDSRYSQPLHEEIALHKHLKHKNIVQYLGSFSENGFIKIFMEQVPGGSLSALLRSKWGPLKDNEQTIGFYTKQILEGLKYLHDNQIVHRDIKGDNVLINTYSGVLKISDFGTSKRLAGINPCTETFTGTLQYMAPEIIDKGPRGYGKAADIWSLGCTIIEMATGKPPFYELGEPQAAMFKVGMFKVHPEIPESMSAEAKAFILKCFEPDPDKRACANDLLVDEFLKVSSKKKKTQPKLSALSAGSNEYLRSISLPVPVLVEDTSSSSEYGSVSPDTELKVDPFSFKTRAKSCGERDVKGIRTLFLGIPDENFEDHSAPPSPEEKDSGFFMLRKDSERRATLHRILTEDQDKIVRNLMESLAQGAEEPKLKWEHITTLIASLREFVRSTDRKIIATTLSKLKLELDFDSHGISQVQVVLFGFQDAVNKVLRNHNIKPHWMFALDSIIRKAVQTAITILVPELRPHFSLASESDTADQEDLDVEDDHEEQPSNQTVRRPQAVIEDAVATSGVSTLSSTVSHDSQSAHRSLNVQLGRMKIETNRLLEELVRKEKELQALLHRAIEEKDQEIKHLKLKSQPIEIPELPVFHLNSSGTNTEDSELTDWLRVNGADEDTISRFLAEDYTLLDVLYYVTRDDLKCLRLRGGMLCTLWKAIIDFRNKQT
A number is an active result; n = inactive; x = no result shown; ! = a repeat was not active. Most compounds without a hit are left out; they make up all but 2.5% or so of the library.

SMILES | ULK1 inh | ASK1 inh
Cn1c(Nc2nc(Nc3ccccc3)c3ncn(-c4ccsc4)c3n2)nc2ccccc21 | n | n
Cn1cnnc1-c1ccc(Nc2nccc(-c3cncc(N4CCOCC4)c3)n2)cc1 | 58 | n
COc1cc(Nc2nccc(NCCCN3CCCC3=O)n2)cc(OC)c1OC | 52.0 | n
c1nc2nc(Nc3ccc(N4CCOCC4)cc3)nc(NCCN3CCOCC3)c2[nH]1 | n | n
CC(C)N(CCNc1cc(Oc2ccccc2)ncn1)C(C)C | n | n
O=C(NCCc1ccccc1)c1ccc2cncc(-c3ccccc3)c2n1 | 54.9 | x
O=C(Nc1ccc(N2CCOCC2)cc1)c1cnc(NCCCN2CCCC2=O)s1 | 56 | n
c1ccc(Oc2ccc(Nc3nc(N4CCOCC4)nc4c3ncn4-c3ccccc3)cc2)cc1 | n | n
CC(C)N(CCNc1ncnc2nc(Nc3nccc4ccccc34)[nH]c12)C(C)C | n | n
N#Cc1cc(-c2ccnc(Nc3cccc(CN4CCCCC4)c3)n2)cc(N2CCOCC2)c1 | 79 | n
CC(C)N(CCNC(=O)c1ccc2nc(N3CCOCC3)sc2c1)C(C)C | n | n
CS(=O)(=O)c1ccc(-n2cc(-c3ccncc3)cn2)cc1 | n | x
O=C(NCc1ccccc1)C1CCN(c2ccc(Cl)nn2)CC1 | n | n
O=C1c2c(O)cccc2Cc2cccc(O)c21 | 60! | x
COc1ccc2c(c1)CC(C(=O)Nc1ccc(-c3cn[nH]c3)cc1Oc1ccccc1)CO2 (stereo not given) | n | n
c1cn(Cc2ccc(Nc3nccc(-c4cncc(N5CCOCC5)c4)n3)cc2)cn1 | 60 | n
FC(F)(F)c1ccc(Cn2cnc3c(NC4CC4)nc(Nc4ccc(N5CCOCC5)cc4)nc32)cc1 | n | n
NC(=O)c1ccc(-c2cncc(C(=O)NCCO)c2)cc1 | n | n
COc1cc(C=NNC(=O)c2ccncc2)ccc1O | n | x
CC(C)n1cnc2c(Nc3ccccc3)nc(Nc3ccccc3)nc21 | n | n
O=C(Nc1ccc(N2CCOCC2)cc1)c1cccc(-n2nccc2NC(=O)c2ccco2)c1 | n | n
COc1ccc(CCNC(=O)c2csc(-c3ccccc3)n2)cc1 | n | n
CC(C)n1cnc2c(NCCc3ccc(O)cc3)nc(-c3ccc(C(N)=O)cc3)nc21 | n | n
Cc1cncc2cccc(S(=O)(=O)N3CCCN(C(=O)CN)C[C@@H]3C)c12 | 67 | n
CS(=O)(=O)Cc1ccc(-c2ccnc(Nc3ccc(S(N)(=O)=O)cc3)n2)cc1 | 50 | n
SMILES | ULK1 inh | ASK1 inh
CC(=O)Nc1ccc(Nc2nc(-c3ccc(N4CCOCC4)nc3)ncc2C)cc1 | 58.6 | n
CCN(CC)c1nc(Nc2ccccc2)nc(N2CCN(Cc3ccc4c(c3)OCO4)CC2)n1 | n | n
CNC(=O)c1cc(F)ccc1Nc1cc(Nc2ccc(NC(C)=O)cc2)ncc1C(F)(F)F | 79.1 | n
O=C(NCCO)c1cncc(-c2ccc(N3CCOCC3)nc2)c1 | n | n
CCN(CC)C(=O)C1CCCN(c2ncc(C)c(NCCc3ccc(OC)cc3)n2)C1 (stereo not given) | n | n
O=C1CCCN1CCn1cnc2c(NCc3nc4ccccc4[nH]3)nc(Nc3cnccn3)nc21 | n | n
O=C(Nc1cnn(-c2cccc(C(=O)Nc3ccc(N4CCOCC4)nc3)c2)c1)Nc1ccccc1Cl | n | n
O=C(O)c1ccccc1-c1c2cc(I)c(=O)c(I)c-2oc2c(I)c(O)c(I)cc12 | n | x
COc1ccc(C(N)C(=O)N2CCCN(C(=O)c3ccc4[nH]ncc4c3)CC2)cc1 (stereo not given) | n | n
CC(=O)Nc1ccc(Nc2nc(-c3ccc(N4CCOCC4)nc3)nc3nc[nH]c23)cc1 | n | n
N#C/C(=C\c1nn(-c2ccccc2)c(N)c1C#N)c1ccco1 | 45 | x
COc1cc(NC(=O)c2cnc(Nc3nccc4ccccc34)s2)cc(OC)c1OC | n | n
COc1cc(Nc2nc(Nc3cccnc3)ncc2C)cc(OC)c1OC | n | n
COc1cc(Nc2cc(Nc3cccc(N(C)C)c3)ncn2)cc(OC)c1OC | n | n
c1cc(Cn2cccn2)cc(Nc2nccc(-c3cncc(N4CCOCC4)c3)n2)c1 | 80 | n
O=C(NCc1cccc(C(F)(F)F)c1)c1cccc(-c2ccc(C(=O)NC3CC3)cc2)c1 | n | n
Cc1cc(N)nc(N2CCC(N3CCOCC3)CC2)n1 | 49 | n
COc1cc(-c2cn[nH]c2)ccc1C(=O)NC1COc2ccccc2C1 (stereo not given) | n | n
OC1CCN(c2ccc(Nc3nccc(-c4cncc(N5CCOCC5)c4)n3)cc2)CC1 | 68 | n
O=C(NCc1cccc(C(F)(F)F)c1)c1ccnc(NC2CCC(O)CC2)c1 (stereo not given) | n | n
NS(=O)(=O)c1ccc(Nc2nccc(-c3ccc(Nc4ccccc4)cc3)n2)cc1 | n | n
CC(C)n1cnc2c(NCCOc3ccccc3)nc(Nc3ccc(-n4ccnc4)cc3)nc21 | n | n
Cc1ncn(-c2ccc(Nc3ncc4cccc(-c5ncco5)c4n3)cc2)n1 | 72 | n
CS(=O)(=O)Nc1ccc(-c2ccnc(Nc3cccc(S(N)(=O)=O)c3)n2)cc1 | 58 | n
COc1ccc(Nc2nccc(-c3cncc(N4CCOCC4)c3)n2)cc1OC | 47 | n
SMILES | ULK1 inh | ASK1 inh
Cc1cc(Nc2ccc(N3CCOCC3)cc2)nc(N2CCN(Cc3ccc4c(c3)OCO4)CC2)n1 | n | 43
CC(C)c1nc2ccc(-c3cnn(C)c3)cc2c(=O)[nH]1 | n | n
COc1cc(Nc2ncc(C)c(Nc3ccccc3)n2)cc(OC)c1OC | 73 | n
O=C1/C(=C/c2cccs2)CCC/C1=C\c1cccs1 | 81.7 | x
Cc1ncn(-c2ccc(Nc3nccc(-c4ccc(C#N)c(N5CCOCC5)c4)n3)cc2)n1 | n | n
O=C(NC1=NCCS1)c1cccc(Cl)c1 | n | x
O=C(NC1CC1)c1ccc(-c2cc(C(=O)NC3CC3)ccn2)cc1 | n | n
COc1cc(Nc2nc(NCCCN3CCCC3=O)c3[nH]cnc3n2)cc(OC)c1OC | 74.3 | n
Cn1ncc(-c2ccnc(Nc3ccc(N4CCOCC4)cc3)c2)c1Nc1ccccc1 | n | n
OCCNc1nc(N2CCN(Cc3ccc4c(c3)OCO4)CC2)nc2c1ncn2C1CCCCC1 | n | n
COc1cccc2c1OCC(c1nc3ccc(-c4ccnc(N)n4)cc3[nH]1)C2 (stereo not given) | n | n
c1cc(-c2ccnc(Nc3ccc(-c4nn[nH]n4)cc3)n2)cc(N2CCOCC2)c1 | n | n
Cc1[nH]nc2ccc(Nc3nccc(-c4cncc(N5CCOCC5)c4)n3)cc12 | 49 | n
Cc1ccccc1CNC(=O)c1n[nH]c2cc(-c3cn[nH]c3)ccc12 | n | n
COc1cc(Nc2nc(Nc3ccc4ncccc4c3)ncc2C)cc(OC)c1OC | 63 | n
CCCNc1nc(-c2c(C)noc2C)nc2c1ncn2Cc1ccc(C(F)(F)F)cc1 | n | n
FC(F)(F)c1ccc(Cn2cnc3c(Nc4ccc(N5CCOCC5)cc4)nc(-c4ccccc4)nc32)cc1 | n | n
Cc1nc(C)n(-c2ccc(Nc3nccc(-c4cc(F)cc(-c5ccnn5C)c4)n3)cc2)n1 | n | n
CC(C)=C(NC(=O)c1ccccc1)C(=O)N/N=C/c1cc2c(cc1[N+](=O)[O-])OCO2 | n | x
CCN(CC)C(=O)C1CCCN(c2ncc(C(=O)Nc3ccccc3)s2)C1 (stereo not given) | n | n
N#Cc1cc(-c2ccnc(Nc3ccc(-c4nn[nH]n4)cc3)n2)ccc1N1CCC(O)CC1 | 75.3 | n
CCNc1nc(Nc2ccc3c(c2)OCO3)c2cc(OC)c(OC)cc2n1 | n | n
Cc1nn(C)c(C)c1-c1nc(Nc2ccc(Oc3ccccc3)cc2)c2ncn(CCN3CCCC3=O)c2n1 | n | n
CCNc1cc(NCc2cccc(C(F)(F)F)c2)ncn1 | n | n
c1cc(-n2cnc3c(Nc4ccc5c(c4)OCO5)nc(NCCN4CCOCC4)nc32)cs1 | n | n
Cc1ncn(-c2ccc(Nc3nccc(-c4ccc(N5CCCC(O)C5)c(C#N)c4)n3)cc2)n1 (stereo not given) | 80 | n
CN(C)c1cccc(Nc2nccc(NCCc3ccc(O)cc3)n2)c1 | n | n
O=C(N[C@H](Cc1ccccc1)c1nc(-c2ccncc2)n[nH]1)c1cccs1 | n | n

Screening results deposited in PubChem by The Scripps Research Institute Molecular Screening Center.
